Common to all, as to test: DAPPL (digital affinity profiling via proximity ligation, sequencing); 10 mM Tris-HCl pH 7.5, 50 mM NaCl, 1 mM DTT, 4% glycerol, room temperature, 30 min; GST-TFs on glutathione beads, 16-mer random dsDNA library, 0.1% formaldehyde crosslink after washing; high values mean tight binding
Settings in all cases: protein: recombinant; tags: N-terminal GST; dsDNA, one strand shown

One test deals with T1, ERF (Homo sapiens, UniProt P50548 1-548).
T1 sequence: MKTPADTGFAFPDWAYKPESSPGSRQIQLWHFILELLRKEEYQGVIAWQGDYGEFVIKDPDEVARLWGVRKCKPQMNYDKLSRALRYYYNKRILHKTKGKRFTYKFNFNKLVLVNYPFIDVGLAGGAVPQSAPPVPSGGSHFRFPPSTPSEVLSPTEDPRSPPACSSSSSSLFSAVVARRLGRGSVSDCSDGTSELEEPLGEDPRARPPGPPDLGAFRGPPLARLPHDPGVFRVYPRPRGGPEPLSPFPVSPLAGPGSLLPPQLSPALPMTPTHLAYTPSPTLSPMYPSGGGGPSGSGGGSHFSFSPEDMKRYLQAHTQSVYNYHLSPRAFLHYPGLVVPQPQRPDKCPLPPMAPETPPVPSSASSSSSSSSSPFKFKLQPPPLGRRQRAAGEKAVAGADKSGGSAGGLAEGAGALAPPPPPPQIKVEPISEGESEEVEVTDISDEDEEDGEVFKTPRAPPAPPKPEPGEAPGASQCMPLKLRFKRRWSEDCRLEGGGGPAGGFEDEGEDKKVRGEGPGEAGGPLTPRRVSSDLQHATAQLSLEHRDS
In a few lines:
(§1)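 Binding signal is defined as a hexamer's read frequency for one factor over its frequency for the tag-only sample. To obtain reads, GST-fused human transcription factors were expressed in yeast, captured on glutathione beads, barcoded with DNA and pooled with that sample. Pools met 200 nmole of a 16-mer random double-stranded DNA library in Tris/NaCl/DTT/glycerol buffer for 30 min at room temperature before washing, 0.1% formaldehyde crosslinking, proximity ligation (BsaI/T4 ligase, 1 h, 37 °C), PCR and Illumina NextSeq500 sequencing.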

For the next test, the target named is T2, ETV3L (Homo sapiens, UniProt Q6ZN32 1-361).
T2 sequence: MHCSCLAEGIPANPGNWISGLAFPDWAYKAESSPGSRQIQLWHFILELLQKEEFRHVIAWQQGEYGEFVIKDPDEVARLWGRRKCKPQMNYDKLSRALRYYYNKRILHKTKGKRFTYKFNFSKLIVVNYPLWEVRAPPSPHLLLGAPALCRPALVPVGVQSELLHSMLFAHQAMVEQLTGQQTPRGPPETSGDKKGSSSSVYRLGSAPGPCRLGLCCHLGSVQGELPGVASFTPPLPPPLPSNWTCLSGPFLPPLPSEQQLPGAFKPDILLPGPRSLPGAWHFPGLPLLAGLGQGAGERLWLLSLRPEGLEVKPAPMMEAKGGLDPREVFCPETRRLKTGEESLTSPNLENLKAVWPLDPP
In a few lines:
as §1

A further test deals with T3, ETS2 (Homo sapiens, UniProt P15036 1-469).
T3 sequence: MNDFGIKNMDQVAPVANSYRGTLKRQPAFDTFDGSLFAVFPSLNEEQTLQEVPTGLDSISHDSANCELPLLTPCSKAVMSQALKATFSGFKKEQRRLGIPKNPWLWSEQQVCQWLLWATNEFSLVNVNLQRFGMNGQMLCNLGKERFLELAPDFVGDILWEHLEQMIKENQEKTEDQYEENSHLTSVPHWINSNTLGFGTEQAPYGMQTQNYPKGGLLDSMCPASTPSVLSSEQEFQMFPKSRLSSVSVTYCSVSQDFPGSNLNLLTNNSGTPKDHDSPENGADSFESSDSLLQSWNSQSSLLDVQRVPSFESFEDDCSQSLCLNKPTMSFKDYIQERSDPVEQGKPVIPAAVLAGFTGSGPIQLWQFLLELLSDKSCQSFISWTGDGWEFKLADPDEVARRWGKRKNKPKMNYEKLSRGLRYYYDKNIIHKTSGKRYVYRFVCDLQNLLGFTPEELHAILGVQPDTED
The method, boiled down:
as §1

In a further test the target is T4, SPDEF (Homo sapiens, UniProt O95238 1-335).
T4 sequence: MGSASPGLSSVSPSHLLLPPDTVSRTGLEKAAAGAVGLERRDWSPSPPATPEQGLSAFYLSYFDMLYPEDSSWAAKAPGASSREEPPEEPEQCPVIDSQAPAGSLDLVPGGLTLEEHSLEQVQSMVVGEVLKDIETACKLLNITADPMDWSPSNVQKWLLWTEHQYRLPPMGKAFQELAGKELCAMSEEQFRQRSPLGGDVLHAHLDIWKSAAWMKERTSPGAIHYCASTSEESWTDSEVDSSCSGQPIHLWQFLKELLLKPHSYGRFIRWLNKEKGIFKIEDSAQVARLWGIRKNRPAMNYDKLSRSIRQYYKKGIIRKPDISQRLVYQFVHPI
The method, boiled down:
as §1

The next test deals with T5, ETV7 (Homo sapiens, UniProt Q9Y603 1-341).
T5 sequence: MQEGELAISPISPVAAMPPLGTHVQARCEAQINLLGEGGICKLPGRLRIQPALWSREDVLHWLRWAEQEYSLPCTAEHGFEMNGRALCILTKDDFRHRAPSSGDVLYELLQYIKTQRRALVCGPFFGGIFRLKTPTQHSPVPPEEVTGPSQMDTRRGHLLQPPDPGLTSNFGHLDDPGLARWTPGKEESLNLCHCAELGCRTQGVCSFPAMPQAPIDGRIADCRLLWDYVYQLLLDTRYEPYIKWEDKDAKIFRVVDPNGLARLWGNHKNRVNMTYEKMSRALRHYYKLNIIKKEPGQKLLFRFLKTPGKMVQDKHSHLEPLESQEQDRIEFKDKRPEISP
In a few lines:
as §1

Another test has as its target T6, ELF5 (Homo sapiens, UniProt Q9UKW6-2 1-255).
T6 sequence: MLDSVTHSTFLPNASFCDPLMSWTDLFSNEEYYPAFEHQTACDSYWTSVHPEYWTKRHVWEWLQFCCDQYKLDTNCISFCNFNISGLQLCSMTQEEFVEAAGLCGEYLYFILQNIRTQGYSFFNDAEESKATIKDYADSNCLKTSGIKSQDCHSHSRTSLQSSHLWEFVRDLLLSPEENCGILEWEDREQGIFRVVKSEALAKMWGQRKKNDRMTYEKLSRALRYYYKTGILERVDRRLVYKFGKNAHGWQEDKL
In a few lines:
as §1

Another test addresses T7, ETV3 (Homo sapiens, UniProt P41162-2 1-143).
T7 sequence: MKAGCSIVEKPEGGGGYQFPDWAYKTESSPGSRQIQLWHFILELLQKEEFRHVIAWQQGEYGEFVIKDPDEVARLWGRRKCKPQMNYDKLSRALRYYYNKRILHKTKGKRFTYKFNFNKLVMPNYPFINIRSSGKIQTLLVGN
In a few lines:
as §1

Another test has as its target ETV6 (Homo sapiens, UniProt P41212 1-452). In a few lines:
as §1

Chain of ETV6 (P41212 whole entry): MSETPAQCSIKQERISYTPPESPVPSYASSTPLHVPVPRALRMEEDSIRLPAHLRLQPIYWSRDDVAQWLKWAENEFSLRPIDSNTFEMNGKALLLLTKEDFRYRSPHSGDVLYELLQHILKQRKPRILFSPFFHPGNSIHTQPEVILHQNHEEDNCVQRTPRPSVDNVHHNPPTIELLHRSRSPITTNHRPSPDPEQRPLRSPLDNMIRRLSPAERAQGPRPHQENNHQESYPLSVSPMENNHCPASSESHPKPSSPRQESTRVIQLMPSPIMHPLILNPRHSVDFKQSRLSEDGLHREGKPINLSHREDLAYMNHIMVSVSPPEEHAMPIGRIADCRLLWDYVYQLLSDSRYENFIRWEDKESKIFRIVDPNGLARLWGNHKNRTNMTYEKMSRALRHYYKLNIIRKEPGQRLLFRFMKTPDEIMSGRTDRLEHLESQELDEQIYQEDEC

Consider CCGCCG, for which the binding signal is 1.18 fold enrichment (6-mer frequency, TF over GST control) in the test with ERF; 1.2 fold enrichment (6-mer frequency, TF over GST control) with ETV3L; 1.22 fold enrichment (6-mer frequency, TF over GST control) in the test with ETS2; 1.34 fold enrichment (6-mer frequency, TF over GST control) with SPDEF; 1.2 fold enrichment (6-mer frequency, TF over GST control) with ETV7; 1.31 fold enrichment (6-mer frequency, TF over GST control) with ELF5. Further, the binding signal is 1.31 fold enrichment (6-mer frequency, TF over GST control) with ETV3 and 1.23 fold enrichment (6-mer frequency, TF over GST control) with ETV6.
On to AAAGGT, for which the binding signal with ERF was 1.07 fold enrichment (6-mer frequency, TF over GST control); in the test with ETV3L, 1.03 fold enrichment (6-mer frequency, TF over GST control); in the test with ETS2 it was 1.04 fold enrichment (6-mer frequency, TF over GST control); with SPDEF, 1.11 fold enrichment (6-mer frequency, TF over GST control); with ETV7, 1.07 fold enrichment (6-mer frequency, TF over GST control); with ELF5 it was 1.01 fold enrichment (6-mer frequency, TF over GST control). Also, the binding signal was 1.05 fold enrichment (6-mer frequency, TF over GST control) with ETV3 and 1.11 fold enrichment (6-mer frequency, TF over GST control) with ETV6.
For the sequence CCCAAC, the binding signal with ERF was 1.24 fold enrichment (6-mer frequency, TF over GST control); in the test with ETV3L, 1.13 fold enrichment (6-mer frequency, TF over GST control); with ETS2, 1.13 fold enrichment (6-mer frequency, TF over GST control); in the test with SPDEF, 1.19 fold enrichment (6-mer frequency, TF over GST control); with ETV7 it was 1.06 fold enrichment (6-mer frequency, TF over GST control); in the test with ELF5, 1.12 fold enrichment (6-mer frequency, TF over GST control). Also, the binding signal with ETV3 is 1.05 fold enrichment (6-mer frequency, TF over GST control); with ETV6 it was 1.17 fold enrichment (6-mer frequency, TF over GST control).
On to TTTACG, for which the binding signal in the test with ERF was 1.22 fold enrichment (6-mer frequency, TF over GST control); in the test with ETV3L, 1.31 fold enrichment (6-mer frequency, TF over GST control); with ETS2, 1.29 fold enrichment (6-mer frequency, TF over GST control); in the test with SPDEF it was 1.26 fold enrichment (6-mer frequency, TF over GST control); in the test with ETV7, 1.25 fold enrichment (6-mer frequency, TF over GST control); in the test with ELF5 it was 1.32 fold enrichment (6-mer frequency, TF over GST control). For the same sequence, the binding signal with ETV3 was 1.19 fold enrichment (6-mer frequency, TF over GST control); with ETV6, 1.27 fold enrichment (6-mer frequency, TF over GST control).
Turning to CGAAAG, the binding signal with ERF was 1.11 fold enrichment (6-mer frequency, TF over GST control); with ETV3L, 1.05 fold enrichment (6-mer frequency, TF over GST control); with ETS2, 1.11 fold enrichment (6-mer frequency, TF over GST control); in the test with SPDEF it was 1.07 fold enrichment (6-mer frequency, TF over GST control); in the test with ETV7, 1.19 fold enrichment (6-mer frequency, TF over GST control); with ELF5 it was 1 fold enrichment (6-mer frequency, TF over GST control). Besides, the binding signal with ETV3 was 1.02 fold enrichment (6-mer frequency, TF over GST control); in the test with ETV6 it was 1.02 fold enrichment (6-mer frequency, TF over GST control).
For TTGCAG, the binding signal with ERF is 1.24 fold enrichment (6-mer frequency, TF over GST control); with ETV3L it was 1.11 fold enrichment (6-mer frequency, TF over GST control); in the test with ETS2, 1.19 fold enrichment (6-mer frequency, TF over GST control); with SPDEF, 1.14 fold enrichment (6-mer frequency, TF over GST control); with ETV7, 1.13 fold enrichment (6-mer frequency, TF over GST control); in the test with ELF5 it was 1.08 fold enrichment (6-mer frequency, TF over GST control). The binding signal was 1.1 fold enrichment (6-mer frequency, TF over GST control) in the test with ETV3 and 1.12 fold enrichment (6-mer frequency, TF over GST control) in the test with ETV6.
On to AAGAAG, for which the binding signal with ERF is 1.01 fold enrichment (6-mer frequency, TF over GST control); with ETV3L it was 1.04 fold enrichment (6-mer frequency, TF over GST control); with ETS2, 1.04 fold enrichment (6-mer frequency, TF over GST control); in the test with SPDEF it was 1.01 fold enrichment (6-mer frequency, TF over GST control); in the test with ETV7, 1.16 fold enrichment (6-mer frequency, TF over GST control); with ELF5, 1.12 fold enrichment (6-mer frequency, TF over GST control). The binding signal is 1.05 fold enrichment (6-mer frequency, TF over GST control) with ETV3 and 1.16 fold enrichment (6-mer frequency, TF over GST control) with ETV6.
For AACCGG, the binding signal with ERF is 1.42 fold enrichment (6-mer frequency, TF over GST control); in the test with ETV3L, 1.43 fold enrichment (6-mer frequency, TF over GST control); with ETS2 it was 1.46 fold enrichment (6-mer frequency, TF over GST control); in the test with SPDEF, 1.8 fold enrichment (6-mer frequency, TF over GST control); with ETV7, 1.36 fold enrichment (6-mer frequency, TF over GST control); in the test with ELF5, 1.52 fold enrichment (6-mer frequency, TF over GST control). Also, the binding signal with ETV3 was 1.6 fold enrichment (6-mer frequency, TF over GST control); in the test with ETV6 it was 1.5 fold enrichment (6-mer frequency, TF over GST control).

Values taken from publication PMC7862700, “An all-to-all approach to the identification of sequence-specific readers for epigenetic DNA modifications on cytosine”.
